S16 viability – S16 Schwann cell cytotoxicity | S16 Pmp22-F2sN Schwann cells viability, CellTiter-Glo, 24 h | Potency, µM (doses to about 57.5 µM), actives largely listed as cytotoxic | 43,000 tested, 0.48% active | AID 1508642; further: nearly all actives have a fitted effect of over 65% in size
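Luminescence from CellTiter-Glo, read by CCD camera after a 15 min room-temperature incubation, served as the viability signal. Reporter Schwann cells (S16 Pmp22-F2sN) had been treated with pin-transferred compounds for 24 h at 37C.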
PMP22 txn – modulators of PMP22 gene transcription in S16 Schwann cells. S16 Pmp22-F2sN Schwann cells, FLuc/NLuc coincidence luminescence, 24 h. Potency, µM (highest dose often 57.5 µM), hits mostly inhibitors. 43,000 tested, 2% active. AID 1508649; active means clear falling dose curves in both reporters; inconclusive means both reporters move, but less clearly or upward; inactive means either reporter flat; the % is the NLuc reporter signal
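qHTS, 1536-well. Cells seeded, compounds added by pin tool, 24 h 37C. Nano-Glo reagent 1 (lysis/FLuc), 10 min RT, read; Stop&Glo, 10 min RT, read NLuc.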
HTT-AS act – activators of huntingtin-antisense promoter activity | Potency, µM (highest dose often 57.5 µM), most hits filed as activators | HEK293 HTT-AS promoter firefly luciferase reporter, 24 h; response scale: percent change from vehicle, -100% = no light | 48,000 tested, 0.24% active; further: nearly all actives have a fitted effect of over 55% in size
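HEK293 cells carrying firefly luciferase reporters were seeded at 2,500 per well in Opti-MEM and cultured for 24 h. They were then treated with compounds at up to 57.5 uM final for 24 h at 37 degrees C before Dual-Glo luminescence readout.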
mTORC1 inh – inhibitors of mTORC1 signaling in Tsc2-/- p53-/- MEF cells. Tsc2-/- p53-/- MEF, phospho-rpS6 immunofluorescence/PI, 24 h. Potency, µM (titrated, usually from 38.3 µM), most hits filed as inhibitors. 44,000 tested, 0.78% active. AID 493208; further: nearly all actives have a fitted effect of over 50% in size
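Cell-based qHTS: Tsc2-/- p53-/- MEF, 24 h cpd, 37 °C; fix/perm, anti-phospho-S6 Alexa-488 + PI; Acumen 488 nm scan; pS6/PI ratio, % positive cells; rapamycin 7.5 nM = inhibition ref; PI count = viability.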
HTT prom inh – HTT promoter inhibition; HEK293 HTT promoter firefly luciferase reporter, 24 h; Potency, µM (titrated, usually from 57.5 µM), actives largely listed as inhibitors; 48,000 tested, 0.93% active; AID 1508623; further: nearly all actives have a fitted effect of over 50% in size
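Luminescence was read after Dual-Glo reagent and a 10 min room-temperature incubation. Values were normalized to vehicle (0% activity) and zero RLU (-100% activity). Reporter HEK293 cells had been exposed to compounds (up to 57.5 uM final) for 24 h.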
NLuc sat counter – NanoLuc enzyme inhibition artifact for PMP22 screen. AID 1508638. Potency, µM (top dose mostly 57.5 µM), actives largely listed as inhibitors. shares compounds with PMP22 txn. Secreted NLuc enzyme (filtered S16 cell medium), Nano-Glo luminescence. 690 tested, 4% active
NLuc Km ctr – NanoLuc inhibition at Km substrate, PMP22 artifact check; shares compounds with PMP22 txn; secreted NLuc enzyme, coelenterazine luminescence, Km conditions; Potency, µM (titrated, usually from 57.5 µM), most hits filed as inhibitors; 690 tested, 5% active; AID 1508639
FLuc counter – firefly luciferase enzyme inhibition artifact for PMP22 screen; shares compounds with PMP22 txn; purified P. pyralis FLuc, luminescence, 10 min; Potency, µM (highest dose often 57.5 µM), usual class: inhibitors; 690 tested, under 10 active; AID 1508640
Target sequence (P08659 whole entry, looked up): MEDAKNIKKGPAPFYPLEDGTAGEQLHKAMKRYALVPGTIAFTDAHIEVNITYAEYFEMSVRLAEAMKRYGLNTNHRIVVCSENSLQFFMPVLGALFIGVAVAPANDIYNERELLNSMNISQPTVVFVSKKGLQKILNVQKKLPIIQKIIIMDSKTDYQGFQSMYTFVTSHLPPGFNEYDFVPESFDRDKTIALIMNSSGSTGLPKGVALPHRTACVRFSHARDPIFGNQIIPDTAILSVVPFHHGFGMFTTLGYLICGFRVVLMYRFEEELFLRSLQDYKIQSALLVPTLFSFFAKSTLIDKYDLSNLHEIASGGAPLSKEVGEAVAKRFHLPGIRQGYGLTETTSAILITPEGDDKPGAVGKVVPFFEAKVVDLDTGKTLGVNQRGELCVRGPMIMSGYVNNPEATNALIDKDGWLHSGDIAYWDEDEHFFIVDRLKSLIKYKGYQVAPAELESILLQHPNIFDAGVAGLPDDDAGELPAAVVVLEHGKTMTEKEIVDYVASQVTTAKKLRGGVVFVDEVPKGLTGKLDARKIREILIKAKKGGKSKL
S16 viab conf – confirmation of cytotoxicity in S16 Pmp22-F2sN Schwann cells (luciferase reporters placed in the Pmp22 gene); shares compounds with PMP22 txn; S16 Schwann cells viability, CellTiter-Glo ATP luminescence, 24 h; Potency, µM (doses to about 57.5 µM), hits mostly cytotoxic; 690 tested, 7% active; AID 1508641
PMP22 txn conf – confirmation of modulators of PMP22 gene transcription in S16 cells; shares compounds with PMP22 txn; S16 Schwann cells Pmp22-F2sN, dual luciferase, 24 h; Potency, µM (top dose mostly 57.5 µM), hits mostly inhibitors; 690 tested, 22% active; active means clear falling dose curves in both reporters; inconclusive means both reporters move, but less clearly or upward; inactive means either reporter flat; the % is the FLuc reporter signal
Large screens that a line does not name were inactive (follow-up assays come after a bar, where shown). An excerpt weighted towards active compounds, which were near 3.6% of everything screened. Unless noted, the call rests on the fitted dose curve; in most records, active means well fitted curve in the direction sought with a large enough effect; inconclusive means small, poorly fitted or top-dose-only effect, or another doubt; inactive means no such curve, though single readings can be large; an effect the other way counts as inactive or inconclusive.

O=C(C=Cc1ccc(/C=C/C(=O)Nc2ccc(C3=NCCN3)cc2)cc1)Nc1ccc(C2=NCCN2)cc1	none (no result: S16 viability, PMP22 txn, mTORC1 inh)
Cc1cccc(C)c1Nc1c(-c2ccsc2)nc2ccccn12	S16 viability inconclusive, PMP22 txn 9.5µM, HTT prom inh inconclusive | NLuc sat counter inconclusive | NLuc Km ctr 22µM | FLuc counter inactive | S16 viab conf inactive | PMP22 txn conf inconclusive
CCOc1ccccc1NC(=O)c1c(NCc2sccc2C)sc2c1CCCCC2	PMP22 txn inconclusive
CCCCCOc1ccc(/C=C/C(=O)Nc2sc(C(C)=O)c(C)c2C(=O)OCC)cc1OC	PMP22 txn 7.5µM | NLuc sat counter inactive | NLuc Km ctr inactive | FLuc counter inactive | S16 viab conf inactive | PMP22 txn conf inactive
C[C@@H](O[C@H]1OCCN(Cc2n[nH]c(=O)[nH]2)[C@H]1c1ccc(F)cc1)c1cc(C(F)(F)F)cc(C(F)(F)F)c1	none (no result: S16 viability, PMP22 txn, mTORC1 inh)
CCOc1ccc(NC(=O)NC(C)c2c(-n3cccc3)sc3c2CCN(CC)C3)cc1 (stereo not drawn)	PMP22 txn 15µM | NLuc sat counter inconclusive | NLuc Km ctr inactive | FLuc counter inactive | S16 viab conf inactive | PMP22 txn conf inactive
Nc1ncnc2c1c(-c1cnc3[nH]ccc3c1)nn2C1CCCC1	HTT prom inh inconclusive (no result: S16 viability, PMP22 txn, mTORC1 inh)
COc1ccc(CN2CCN(c3ncnc4sc5c(c34)CCCC5)CC2)cc1F	S16 viability inconclusive, PMP22 txn 5.3µM, HTT prom inh inconclusive | NLuc sat counter inactive | NLuc Km ctr inactive | FLuc counter inactive | S16 viab conf inactive | PMP22 txn conf inconclusive
COc1cc(C(C)C)c(Oc2cnc(NC(CO)CO)nc2N)cc1I	none (no result: S16 viability, PMP22 txn, mTORC1 inh)
COc1ccc(Cl)cc1NC(=O)CSC1=Nc2ccccc2C2=NC(CCC(=O)NCc3ccco3)C(=O)N12 (stereo not drawn)	S16 viability inconclusive, PMP22 txn 20µM | NLuc sat counter inconclusive | NLuc Km ctr inconclusive | FLuc counter inactive | S16 viab conf inactive | PMP22 txn conf inconclusive
CCC(Sc1nncn2c1cc1occc12)C(=O)Nc1ccc(C)c(Cl)c1 (stereo not drawn)	S16 viability inconclusive, PMP22 txn 17µM, HTT-AS act inconclusive | NLuc sat counter inconclusive | NLuc Km ctr inconclusive | FLuc counter inactive | S16 viab conf inactive | PMP22 txn conf inconclusive
COc1cc(NS(=O)(=O)c2ccc3[nH]c4c(c3c2)CCCC4)cc(OC)c1OC	PMP22 txn 12µM, mTORC1 inh inconclusive, HTT prom inh inconclusive | NLuc sat counter inactive | NLuc Km ctr inconclusive | FLuc counter inactive | S16 viab conf inactive | PMP22 txn conf inconclusive
COCc1cc(C)nc2sc(C(=O)Nc3ccc(C(C)=O)cc3)c(N)c12	PMP22 txn inconclusive, HTT-AS act inconclusive
COc1cc(NS(=O)(=O)c2ccc3[nH]c4c(c3c2)CCCCCC4)cc(OC)c1	PMP22 txn inconclusive, mTORC1 inh inconclusive, HTT prom inh inconclusive
C[C@]12CC[C@@H]3c4ccc(O)cc4C[C@@H](CCCCCCCCCS(=O)CCCC(F)(F)C(F)(F)F)[C@H]3[C@H]1CC[C@H]2O (stereo partly drawn)	none (no result: S16 viability, PMP22 txn, mTORC1 inh)
CC(C)OCCCNC(=O)c1ccc(-n2c(-c3ccccc3)cc3c2CCCC3)cc1	PMP22 txn 13µM | NLuc sat counter inactive | NLuc Km ctr inactive | FLuc counter inactive | S16 viab conf inactive | PMP22 txn conf inconclusive
CCS(=O)(=O)c1ncc(N(Cc2ccccc2)Cc2ccco2)c(C(=O)Nc2ccccc2C)n1	none
CCc1ccccc1NC(=O)CSc1ncc(S(=O)(=O)c2ccc(C(C)C)cc2)c(N)n1	PMP22 txn 18µM, HTT prom inh inconclusive | NLuc sat counter inconclusive | NLuc Km ctr inactive | FLuc counter inactive | S16 viab conf inactive | PMP22 txn conf inconclusive
COc1ccccc1N1CCN(C(=O)CSc2nc(-c3ccc(C(C)C)cc3)no2)CC1	PMP22 txn inconclusive, HTT prom inh inconclusive
CCc1ccc(NC(=O)c2sc3nc(C)c(Cl)c(C)c3c2NC(=O)c2ccccc2OC)cc1	none
COc1ccc(Cl)cc1NC(=O)CSc1nc2ccccc2nc1N1CCCCC1	PMP22 txn 13µM | NLuc sat counter inactive | NLuc Km ctr inactive | FLuc counter inactive | S16 viab conf inactive | PMP22 txn conf inactive
COc1ccc(NC(=O)CCNS(=O)(=O)c2ccc3c(c2)CCN3C(=O)C2CC2)cc1Cl	PMP22 txn 14µM, HTT prom inh inconclusive | NLuc sat counter inconclusive | NLuc Km ctr inconclusive | FLuc counter inactive | S16 viab conf inactive | PMP22 txn conf inactive
Cc1ccc2c(c1)c1c(c(=O)n(-c3cccc(Cl)c3)c(=O)n1CC(=O)NCCC1=CCCCC1)n2C	none
COc1ccc(NS(=O)(=O)c2ccc3[nH]c4c(c3c2)CCCC4)cc1OC	PMP22 txn 14µM, HTT prom inh 20µM | NLuc sat counter inactive | NLuc Km ctr inconclusive | FLuc counter inactive | S16 viab conf inconclusive | PMP22 txn conf inconclusive
CCOC(=O)c1cc2c(=O)n3ccccc3nc2n(CC2CCCO2)c1=NC(=O)c1ccc(OCC)cc1 (stereo not drawn)	PMP22 txn inconclusive
CC(C)(Cc1ccc2ccccc2c1)NC[C@@H](O)COc1cccc(Cl)c1C#N	none (no result: S16 viability, PMP22 txn, mTORC1 inh)
Cc1[nH]c2ccccc2c1C1(O)C(=O)N(Cc2ccc(Cl)cc2)c2ccccc21 (stereo not drawn)	S16 viability inconclusive, PMP22 txn inconclusive, mTORC1 inh inconclusive
CCOCCCNC(=O)NC(C)c1c(-n2cccc2)sc2c1CCN(CC)C2 (stereo not drawn)	PMP22 txn 16µM | NLuc sat counter inactive | NLuc Km ctr inactive | FLuc counter inactive | S16 viab conf inactive | PMP22 txn conf inactive
CC(C)NC(=O)c1ccc(-n2c(-c3ccccc3)cc3c2CCCC3)cc1	S16 viability inconclusive, PMP22 txn 14µM, mTORC1 inh inconclusive | NLuc sat counter inactive | NLuc Km ctr inactive | FLuc counter inactive | S16 viab conf inconclusive | PMP22 txn conf inactive
